CD11b adhes enh: increases human CD11b/CD18 adhesion to fibrinogen; K562 CD11b/CD18 adhesion to fibrinogen, ATPlite luminescence; activation, % at 10 µM; actives 0.07% (n = 93,000); AID 1499;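 active = 10 µM primary screen giving 50% or more activity, confirmed by 40% or more on retest at that dose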
CYP2C9 inhib: inhibitors of human CYP2C9; inhibition, % at 5 µM; P11712; AID 777; actives 20% (n = 96,000); CYP2C9 Supersomes, luciferin-H conversion, luminescence;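 active = blocking of liver enzyme CYP2C9 beyond about 50% at 5 µM, limit read from the data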
Target sequence (P11712 whole entry, looked up): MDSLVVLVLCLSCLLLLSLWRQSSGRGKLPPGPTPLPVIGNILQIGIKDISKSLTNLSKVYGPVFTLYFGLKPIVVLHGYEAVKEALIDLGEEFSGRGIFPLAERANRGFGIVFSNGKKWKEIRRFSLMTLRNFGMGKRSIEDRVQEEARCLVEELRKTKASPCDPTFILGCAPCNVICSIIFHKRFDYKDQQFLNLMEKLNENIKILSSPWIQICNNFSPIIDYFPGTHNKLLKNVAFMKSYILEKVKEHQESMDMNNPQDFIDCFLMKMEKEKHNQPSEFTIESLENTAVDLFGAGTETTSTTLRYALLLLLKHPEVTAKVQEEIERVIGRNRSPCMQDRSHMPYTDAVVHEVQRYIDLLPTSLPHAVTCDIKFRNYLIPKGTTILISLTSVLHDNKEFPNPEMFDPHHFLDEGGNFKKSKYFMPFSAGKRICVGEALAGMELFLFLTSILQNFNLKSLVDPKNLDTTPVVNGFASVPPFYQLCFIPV
CD11b adhes inh: blocks human CD11b/CD18 adhesion to fibrinogen | K562 CD11b/CD18 adhesion to fibrinogen, ATPlite luminescence; Mn2+ added to activate the integrin | inhibition, % at 10 µM | actives 0.54% (n = 93,000) | AID 1497;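 active = primary inhibition of 50% or more at 10 µM, then 40% or more on retest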
CYP2C19 inh: blocks human cytochrome P450 2C19; CYP2C19 Supersomes, luciferin-H EGE luminescence, 30 min; inhibition, % at 5 µM; actives 21% (n = 96,000); P33261;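 active = CYP2C19 inhibition above a set limit at 5 µM in the primary screen, cut at about 50% in these data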;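 also: plate controls were negative control wells for no effect and 2.5 mM tranylcypromine positive control for full effect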
CYP2C9 act: increases human cytochrome P450 2C9 activity; recombinant CYP2C9, luciferin-H conversion, luminescence; hits give high values; factor 1 = untreated enzyme, 0 = blocked; AID 1024; P11712; activation factor at 5 µM; actives 1.4% (n = 96,000);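 active = activation factor of 2 or more for CYP2C9 at a 5 µM dose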;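 also: 0 = sulfaphenazole-blocked wells and 1 = vehicle-only wells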
CYP2C19 activ: cytochrome P450 2C19 (human) activation; 96,000 tested, under 10 active; P33261; activation factor at 5 µM; recombinant CYP2C19, luciferin-H EGE luminescence; hits give high values; 0 = fully inhibited enzyme, 1 = untreated enzyme;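 active = activation factor of at least 2 at 5 µM in the primary screen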;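 also: 0 = wells with 2.5 mM tranylcypromine and 1 = vehicle-only wells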
Active calls of the source: *; . = no result given. This is a sample that favours compounds with a hit; in the whole collection about 28% have one here.

SMILES	CD11b adhes enh	CYP2C9 inhib	CD11b adhes inh	CYP2C19 inh	CYP2C9 act	CYP2C19 activ
CCOc1ccccc1NC(=O)CCN1CCN(S(=O)(=O)c2ccc(Br)cc2)CC1	-1	36	-6	63*	0.6	0.4
CC(C)OC(=O)C1C2C=CC3(CN(Cc4cccs4)C(=O)C13)O2 (configuration not stated)	-1	8	0	25	0.9	0.8
O=C1CCCc2ccccc2N1Cc1ccc(Cl)cc1	.	68*	.	91*	0.3	0.1
C=CCNc1nc(N2CCOCC2)c(C#N)c2c1CN(C)CC2	-4	40	-9	14	0.6	0.9
Cc1ccc([C@@H]2C3COCC=C3C(C#N)=C(N)C2(C#N)C#N)o1 (some centres not stated)	-2	49	-3	69*	0.5	0.3
O=C(/C(C=Nc1ccc(Br)cc1)=C(/O)c1ccco1)C(F)(F)F	2	.	16	.	.	.
Clc1ccc(COc2ccccn2)c(Cl)c1	-2	18	-10	87*	0.8	0.1
CCOc1ccc2nc(SCC(=O)c3ccc(C)s3)sc2c1	1	12	-25	51*	0.9	0.5
Cc1ccc(Cn2nnc3c(=O)[nH]c(C4CCCN(S(=O)(=O)c5ccccc5)C4)nc32)cc1 (configuration not stated)	-3	26	-8	13	0.7	0.9
Cc1ccc(N)c(C(O)(C(F)(F)F)C(F)(F)F)c1	1	58*	-2	82*	0.4	0.2
COc1ccc(N2CCN(c3oc(-c4ccc(OC)c(OC)c4)nc3C#N)CC2)cc1	9	34	1	48	0.7	0.5
COC(=O)c1c(C)oc2ccc(OC(=O)c3cccs3)cc12	-1	85*	7	-1	0.1	1
O=C(CN(Cc1ccccc1)S(=O)(=O)c1ccc(F)cc1)NCCC1=CCCCC1	-2	46	-10	19	0.5	0.8
Cc1nnc(SCC(=O)c2ccccc2)n1Cc1ccccc1	8	.	4	.	.	.
O=C(NCC1CCCO1)C1CCN(S(=O)(=O)c2cccc3cccnc23)CC1 (configuration not stated)	-7	-62	7	-4	1.6	1
CC(C(=O)NC1CCCC1)N(C(=O)CS(=O)CC(=O)Nc1ccc(F)cc1)c1ccc2c(c1)OCCO2 (configuration not stated)	.	41	.	29	0.6	0.7
CN(C)c1c([N+](=O)[O-])cc2[nH]c(=O)[nH]c2c1[N+](=O)[O-]	-2	20	8	-17	0.8	1.2
CC1=C(C#N)C(c2cn(-c3ccccc3)nc2-c2cccs2)C(C#N)=C(C)N1	-5	75*	0	74*	0.2	0.3
CN(C)S(=O)(=O)N(CC(=O)Nc1ccc(F)c(F)c1)c1ccccc1	-5	56*	10	28	0.4	0.7
COc1ccccc1NC(=O)c1sc2ncn(Cc3cccc(C)c3)c(=O)c2c1C	69	-20	-30	8	1.2	0.9
Cc1cc(N(C)C)c(C#N)c(N2CCOCC2)n1	1	-17	-1	-4	1.2	1
Cc1oc2c(c1C(=O)Nc1ccc(C(=O)O)cc1)CCCC2	-4	33	8	-8	0.7	1.1
C=CCNC(=O)NS(=O)(=O)c1ccc(C)cc1	0	0	-10	6	1	0.9
Cc1ccc(/C=C/c2nnc(-c3cccs3)o2)cc1	.	35	.	18	0.6	0.8
Cn1c(C(=O)N(Cc2ccccc2)Cc2ccccn2)cc2sccc21	0	91*	-18	88*	0.1	0.1
SMILES	CD11b adhes enh	CYP2C9 inhib	CD11b adhes inh	CYP2C19 inh	CYP2C9 act	CYP2C19 activ
COCCOC(=O)c1c(C)oc2ccc(OCC=C(C)C)cc12	0	14	23	20	0.9	0.8
CC(C)(C)n1ncc2c(=O)n(Cc3c(F)cccc3Cl)cnc21	0	32	5	87*	0.7	0.1
c1ccc(C2Nc3ccccc3-c3nc4ccccc4n32)cc1 (configuration not stated)	2	71*	12	47	0.3	0.5
CC(C)Cn1c(N)c(C(=O)COC(=O)c2ccc3c(c2)OCCO3)c(=O)n(C)c1=O	-4	67*	31	60*	0.3	0.4
O=C(COc1ccccc1)Nc1ccc(OC(F)(F)C(F)F)c(NC(=O)COc2ccccc2)c1	1	54*	3	17	0.5	0.8
CCN(C(=O)CSc1nnnn1-c1ccccc1)c1c(N)n(Cc2ccccc2)c(=O)[nH]c1=O	-3	.	0	.	.	.
COc1ccc(CNC(=O)COC(=O)c2ccc3c(c2)OCCO3)cc1	-4	13	17	16	0.9	0.8
CCC(=O)N1CCc2cc(S(=O)(=O)NC(Cc3ccccc3)C(=O)NC3CCCCC3C)ccc21 (configuration not stated)	-3	50	1	40	0.5	0.6
O=C(Cn1c(NCCCO)nc2ccccc21)c1ccc(Br)cc1	-4	58*	-10	74*	0.4	0.3
COc1ccc(S(=O)(=O)CCC(=O)NCCc2ccc(C)cc2)cc1	3	75*	0	57*	0.2	0.4
COc1ccc(-c2csc(NC(=O)CCn3cnc4ccccc4c3=O)n2)cc1OC	.	66*	.	85*	0.3	0.1
O=C(CCCc1nc(-c2ccccc2Cl)no1)NCc1cccnc1	-3	1	0	61*	1	0.4
Cc1ccc(S(=O)(=O)Nc2cc(C(C)C)c(O)cc2C)cc1	3	36	-22	84*	0.6	0.2
Cc1cccc(N2CCN(C(=O)Cn3cccc3)CC2)c1C	2	6	-1	79*	0.9	0.2
Cc1ccsc1C(=O)Nc1ccc(C(=O)O)cc1	0	57*	0	92*	0.4	0.1
Cc1ccc(S(=O)(=O)NC2CCCc3ccccc32)cc1C (configuration not stated)	-2	-54	-41	9	1.5	0.9
COc1ccccc1-n1cnc2cc(NCc3ccco3)ccc21	4	-101	16	93*	2*	0.1
Nc1ccc(C#Cc2ccccc2)cc1	.	13	.	1	0.9	1
Cn1c(SCc2nc(-c3ccc(Cl)cc3)no2)nnc1-c1ccco1	2	56*	1	60*	0.4	0.4
CCCOc1cc(C)c(S(=O)(=O)n2ccc(C)n2)cc1C	-1	37	21	70*	0.6	0.3
CSc1nc2ccc3nc(NC(=O)c4ccccc4)sc3c2s1	20	-7	17	-10	1.1	1.1
Nc1c(S(=O)(=O)c2ccccc2)c2nc3ccccc3nc2n1/N=C/c1ccco1	-2	21	-15	8	0.8	0.9

Screens: PubChem BioAssay, Sanford-Burnham Center for Chemical Genomics
